Data: PubChem BioAssay (NCATS)
Records with an inconclusive call do not appear. Where a call stands in place of a potency, no number is given. Activity calls are given as the source filed them. Calls follow the shape of the dose curve; as a rule, active = well fitted inhibition curve with a large enough effect; inconclusive = small, poorly fitted or top-dose-only effect; inactive = flat fitted curve, though single readings scatter.

Test system: CRL-7250
Test: qHTS assay to identify novel small-molecules to repurpose for Merkel cell carcinoma treatment (AID 1296009); also: nearly all actives have a fitted effect of over 60% in size
Conditions: MCC and control cell lines, CellTiter-Glo viability, 72 h; series mostly up to 92 µM
How it was run: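 Cells were treated for 72 hr at 37 degree celsius with compounds in 8- or 11-point dose response. Viability was read by CellTiter-Glo luminescence, normalized to no-cell (cytotoxicity) and DMSO controls.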

Structure (SMILES) | Potency
NCCOCCOCCNC(=O)Cc1ccc(Nc2nc(NCc3ccc(F)cc3)nc(NCC3CCCCC3)n2)cc1 | inactive
CC(=O)OC1C(OC(=O)c2ccccc2)C2C(C)(C)CCC(OC(C)=O)C2(C)C23CCC(C)(C2)C(=O)CC13 (configuration not stated) | inactive
O=C(/C=C/c1ccc(O)cc1)OC[C@H]1O[C@@H](O/C(=C\c2ccccc2)C(=O)O)[C@H](O)[C@@H](O)[C@@H]1O | inactive
COc1ccc(CNCc2cccc3ccccc23)cc1 | inactive
CCNC(=O)C1CC(F)(c2ccc(CN3CCCC3)c(F)c2)C1 (configuration not stated) | inactive
O[C@@](Cc1ncc(CC2(C(F)(F)F)CC2)[nH]1)(c1ccc(-n2cccn2)cc1)C(F)(F)F | inactive
CC(=O)OC1C(C)C2C(OC3OC(CO)C(O)C(O)C3O)OC=C(C(=O)O)C2C1OC(=O)c1ccccc1 (configuration not stated) | inactive
O=C(O)CCc1cccc(O[C@@H]2O[C@H](CO)[C@@H](O)[C@H](O)[C@H]2O)c1O | inactive
C[C@@H]1CC[C@]2(C(=O)O[C@@H]3O[C@H](CO)[C@@H](O)[C@H](O)[C@H]3O)CC[C@]3(C)C(=CCC4[C@@]5(C)C[C@@H](O)[C@H](O)C(C)(C)C5CC[C@]43C)C2[C@]1(C)O (some centres not stated) | inactive
COC(=O)C1=C2Nc3ccccc3C23CCN2CCCC(C(C)O)(C1)C23 (configuration not stated) | inactive
CC1(C)CC[C@]2(C(=O)O)CC[C@]3(C)C(=CCC4[C@@]5(C)C[C@H](O)[C@H](O[C@@H]6OC[C@H](O)[C@H](O)[C@H]6O)[C@@](C)(CO)C5CC[C@]43C)[C@@H]2C1 (some centres not stated) | inactive
Cc1c(C(=O)NCc2cccnc2)nn(-c2ccc(Cl)cc2Cl)c1-c1ccc(Cl)cc1 | inactive
